# Compound activity as filed in PubChem BioAssay.
# LGR2 antag – Drosophila LGR2 receptor signaling inhibition; inhibition, % at 9.99 µM; HEK293 LGR2, CRE-luciferase, bursicon-stimulated, 4 h; 0.35% of 380,000 active; AID 720647;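 active = drop in luminescence signal, shown as inhibition above about 50% in the replicate tests, limit read from the data, passing the limit was not always enough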;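 note: agonist challenge used bursicon conditioned medium at about half maximal strength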
# HIF-2a inh – blocks HIF-2a reporter activity; 786-0 RCC cells HIF-2a reporter, luciferase luminescence, overnight; inhibition, % at 18.8 µM; 0.72% of 360,000 active;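 active = inhibition of the luminescence signal of 40% or more relative to plate controls, in a single-dose primary screen at 18.75 µM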
# KKLEB tox – CF airway cell cytotoxicity counter-screen; KKLEB CF airway cells viability, ATPlite luminescence, overnight; hits give low values; cells stimulated with P. aeruginosa culture filtrate; activity change (cytotoxicity), % at 5 µM; 0.36% of 360,000 active;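 active = corrected activity change at or below -50% at 5 µM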
# hiPSC survival – hiPSC single-cell survival enhancement; 0.044% of 360,000 active; AID 602274; ATPlite luminescence; 100% = ROCK inhibitor wells, 0% = DMSO; survival enhancement, % at 20 µM; in the data active = survival enhancement above about 18%;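 note: cells exposed to compounds for 16 hours before the ATP read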
# TWEAK Fn14 block – inhibitors of TWEAK-Fn14 interaction signaling. TWEAK-stimulated Fn14 reporter cells, luciferase luminescence, 8 h. inhibition, % at 10 µM. 2% of 360,000 active. AID 1159606; in the data active = inhibition above about 50%
# CF NFkB inh – cystic fibrosis NF-kB activation inhibition; KKLEB NF-kB-GFP reporter, PAF-induced, GFP fluorescence overnight; inhibition, % at 5 µM; 0.86% of 360,000 active; AID 588850;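 active = at least 50% inhibition at 5 µM, scaled per plate between neutral and stimulator controls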;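 note: PAF is a Pseudomonas aeruginosa culture filtrate used as stimulus; plate controls were PAF-stimulated DMSO wells for no effect and unstimulated DMSO wells for full effect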
# Mdm2 MdmX conf – confirmation of inhibitors of human Mdm2/MdmX interaction, set 2 | 99% of 740 active | SaOS-2 split-luciferase Mdm2/MdmX complementation, luminescence | inhibition, % at 8 µM | shares compounds with HIF-2a inh;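 active = mean inhibition of the luminescence signal across two replicates at or above 26 percent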
# Target sequence (O15151 whole entry, looked up): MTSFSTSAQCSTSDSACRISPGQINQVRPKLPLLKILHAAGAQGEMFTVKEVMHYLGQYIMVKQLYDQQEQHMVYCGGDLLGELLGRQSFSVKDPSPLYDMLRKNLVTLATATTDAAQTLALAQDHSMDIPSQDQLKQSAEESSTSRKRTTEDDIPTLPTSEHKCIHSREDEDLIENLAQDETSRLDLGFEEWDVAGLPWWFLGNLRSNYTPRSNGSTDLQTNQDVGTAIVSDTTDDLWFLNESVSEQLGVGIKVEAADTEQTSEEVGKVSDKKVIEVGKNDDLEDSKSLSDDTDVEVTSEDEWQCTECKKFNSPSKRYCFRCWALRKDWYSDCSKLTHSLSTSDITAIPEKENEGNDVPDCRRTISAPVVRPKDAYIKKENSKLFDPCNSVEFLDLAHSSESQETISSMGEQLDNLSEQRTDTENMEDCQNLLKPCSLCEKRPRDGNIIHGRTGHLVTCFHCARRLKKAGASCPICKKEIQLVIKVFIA
# Target sequence (Q00987 whole entry, looked up): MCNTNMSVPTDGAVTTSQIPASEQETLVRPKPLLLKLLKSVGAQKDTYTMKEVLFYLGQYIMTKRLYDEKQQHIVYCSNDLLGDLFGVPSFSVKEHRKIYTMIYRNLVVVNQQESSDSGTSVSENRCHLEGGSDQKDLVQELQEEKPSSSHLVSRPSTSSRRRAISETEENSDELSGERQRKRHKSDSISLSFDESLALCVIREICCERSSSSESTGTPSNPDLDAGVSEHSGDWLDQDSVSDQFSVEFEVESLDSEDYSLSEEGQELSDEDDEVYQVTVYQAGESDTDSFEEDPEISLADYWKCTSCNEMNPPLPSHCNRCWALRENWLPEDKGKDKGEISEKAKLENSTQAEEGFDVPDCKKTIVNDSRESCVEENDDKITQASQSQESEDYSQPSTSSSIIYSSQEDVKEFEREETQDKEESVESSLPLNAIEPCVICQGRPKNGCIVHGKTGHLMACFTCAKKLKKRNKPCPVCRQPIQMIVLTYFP
# HIF-2a conf – HIF-2a inhibition, single concentration confirmation; shares compounds with HIF-2a inh; 786-0 RCC cells, HIF-2a luciferase reporter luminescence, overnight; inhibition, % at 18.8 µM; 56% of 1,800 active;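 active = mean inhibition across four replicates of at least 40 percent at the single tested concentration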
# HIF-1a cs – HIF-1a inhibition counter-screen for HIF-2a hits; shares compounds with HIF-2a inh; MiaPaCa-2 HIF-1a luciferase reporter, desferoxamine, overnight; inhibition, % at 18.8 µM; 72% of 1,800 active;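 active = mean inhibition of the reporter signal across four replicates at the single tested dose of 50% or more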
# The depositor's hits bear a star; u = inconclusive; x = no result given. An excerpt weighted towards active compounds, which were near 2.3% of everything screened.
SMILES,LGR2 antag,HIF-2a inh,KKLEB tox,hiPSC survival,TWEAK Fn14 block,CF NFkB inh,HIF-2a conf,HIF-1a cs,others
C=C1CC2(OC1=O)c1ccccc1CCc1ccccc12,75.9*,89.5*,-84.6*,-3.7,34.0,88.8*,97.8*,107.4*,
O=C(c1ccccc1)N1CCN(c2ncnc3c2cnn3-c2ccccc2)CC1,x,-128.0,-1.9,-2.2,15.3,-8.2,x,x,
O=[N+]([O-])c1ccc(NN=Cc2ccccc2O)nc1,-44.3,-310.5,-10.5,-2.5,13.9,3.6,x,x,
O=C(CCl)N(C1CCCC1)C1CCS(=O)(=O)C1 (stereo not drawn),-8.1,-1.6,-6.0,-0.4,22.9,1.4,x,x,Mdm2 MdmX conf=101.7*
CCCCCc1ccc(OCCCC[n+]2cccc(C)c2)c(CCCCC)c1,u,95.5*,-46.7,-3.3,70.0*,57.7*,33.0,105.8*,Mdm2 MdmX conf=102.2*
CC1C=CC(C)C(C(=O)c2ccccc2)C1C(=O)c1ccccc1 (stereo not drawn),x,13.6,-3.2,2.4,-2.1,-4.8,x,x,
NC(=O)c1ccc(NC(=O)c2ccc(COc3ccccc3Br)cc2)cc1,-19.6,-78.5,4.0,-0.5,-14.8,-24.0,x,x,
O=C(NCc1nc(-c2ccc(C(F)(F)F)cc2)no1)Nc1ccc(F)cc1F,x,11.2,6.0,-0.6,9.9,1.7,x,x,
O=C(C#Cc1ccccc1)c1cccc([N+](=O)[O-])c1,-7.3,46.1*,-17.2,-5.0,47.5,58.9*,11.4,86.5*,
Cc1ccc2nc(NC(=O)c3ccccn3)sc2c1,102.6*,80.2*,-67.2*,-2.2,98.1*,-5.1,88.7*,79.5*,Mdm2 MdmX conf=101.7*
O=C(COc1ccccc1C(=O)Nc1ccccc1)c1ccc(Br)cc1,8.1,-11.8,-4.6,-0.4,-2.8,9.9,x,x,
CO[C@H]1CN(C)C(=O)c2ccc(NC(=O)C3CCOCC3)cc2OC[C@H](C)N(Cc2nccs2)C[C@@H]1C,20.3,x,x,x,x,x,x,x,
CCN(CC)c1ccc2cc(-c3nc4ccccc4n3C)c(=O)oc2c1,-48.6,-260.9,-20.9,-1.9,-11.1,27.3,x,x,
N#C/C(=C/c1ccco1)C(N)=S,-3.9,19.8,9.5,1.2,10.2,-6.3,x,x,
COc1ccc(-c2cc(NC=O)c3ncc(-c4cccc(OC)c4)n3c2)cc1,-14.4,-42.5,-19.5,-3.9,-6.7,-19.8,x,x,
CN(C)C(=O)c1cc2c(c(-c3cccc(-c4ccccc4F)c3)n1)[C@H](CCO)N(S(C)(=O)=O)C2,11.9,x,x,x,x,x,x,x,
O=c1nc(/C=C/c2cc([N+](=O)[O-])ccc2Cl)cc(C(F)(F)F)[nH]1,x,82.8*,34.5,1.1,-1.5,-4.1,61.4*,78.5*,
CCOc1cc(/C=N/Nc2cccc(C(=O)O)c2)ccc1OC(=O)c1ccccc1,63.7*,87.4*,9.7,1.0,7.9,-12.8,90.4*,-32.9,
O=C1c2cccc3cc([N+](=O)[O-])cc(c23)C(=O)N1CCN1CCCC1,31.8,-49.6,-20.3,-0.4,-42.8,-190.2,x,x,Mdm2 MdmX conf=101.0*
C[C@@H]1CCCCO[C@H](CN(C)CC2CCCCC2)[C@@H](C)CN([C@H](C)CO)C(=O)c2cc(NC(=O)c3ccccc3)ccc2O1,16.4,x,x,x,x,x,x,x,
CC(C)(C)N(Cc1ccc2c(c1)OCO2)C(=O)/C=C\S(=O)c1ccccc1 (stereo not drawn),58.8*,69.1*,-18.7,-3.3,87.5*,43.0,53.5*,80.3*,
CCCC(=O)NC(c1ccc(Cl)cc1)c1ccc2cccnc2c1O (stereo not drawn),30.9,25.1,-0.1,-0.5,1.0,-26.9,x,x,Mdm2 MdmX conf=92.2*
C[C@H](CO)N1C[C@H](C)[C@H](CN(C)C(=O)NC2CCCCC2)Oc2ccc(N(C)C)cc2C1=O,-28.6,x,x,x,x,x,x,x,
CS(=O)(=O)Nc1ccc2c(c1)[C@H]1C[C@@H](CC(=O)NCc3ccccn3)O[C@H](CO)[C@H]1O2,21.6,x,x,x,x,x,x,x,
O=[N+]([O-])c1ccc(/C=N/NC(=S)Nc2ccc(Cl)cc2Cl)s1,-7.4,-29.5,0.0,-0.7,3.7,-2.2,x,x,Mdm2 MdmX conf=84.5*
SMILES,LGR2 antag,HIF-2a inh,KKLEB tox,hiPSC survival,TWEAK Fn14 block,CF NFkB inh,HIF-2a conf,HIF-1a cs,others
C[n+]1c2n(c3ccccc31)N=C(c1ccccc1)CS2,-19.8,10.7,13.3,0.9,-37.6,-44.3,x,x,
CC(C)CC(Nc1ncnc2scc(-c3ccccc3)c12)C(=O)O (stereo not drawn),-3.3,14.2,-1.4,-0.7,-10.1,12.1,x,x,
N=c1n(CC(=O)c2ccc(Br)cc2)c2ccccc2n1Cc1ccccc1,4.1,-9.4,-24.0,-3.7,-21.7,-8.8,x,x,Mdm2 MdmX conf=102.0*
Cn1c(/C=C/c2ccc([N+](=O)[O-])o2)nc2ccccc2c1=O,x,75.5*,-6.1,-4.7,27.7,-10.8,-6.5,104.7*,Mdm2 MdmX conf=102.5*
CC(C)Cc1nc2oc3c(Cl)ncnc3c2c2c1CCC2,-1.6,66.8*,-15.8,1.3,90.2*,35.3,48.8*,107.8*,Mdm2 MdmX conf=102.7*
CC(=O)N1C[C@H]2[C@@H](c3ccccc31)[C@@H](CO)N2C(=O)Nc1ccc(F)cc1,5.9,x,x,x,x,x,x,x,
COc1ccc(NC(=O)CN2CCC3(O)CCCCC3C2c2ccccc2OC)cc1 (stereo not drawn),11.1,x,x,x,x,x,x,x,
CCN(c1ccccc1)S(=O)(=O)c1ccc(Cl)c(NC(=O)Nc2ccc(Cl)cc2C#N)c1,34.1,-89.5,-13.9,-1.2,25.5,27.5,x,x,Mdm2 MdmX conf=102.7*
CCN(CC)c1ccc2cc(S(=O)(=O)c3ccc(Cl)cc3)c(=O)oc2c1,9.7,13.8,0.9,1.4,-9.6,-25.3,x,x,
O=C(C[C@@H]1C[C@@H]2c3cc(NC(=O)c4cccnc4)ccc3O[C@@H]2[C@H](CO)O1)NCC(F)(F)F,10.8,x,x,x,x,x,x,x,
CNC[C@H]1Oc2ccc(NC(=O)Cc3cn(C)c4ccccc34)cc2CC(=O)N([C@H](C)CO)C[C@H]1C,0.4,x,x,x,x,x,x,x,
O=C(Nc1ccc(Cl)cc1)/C(=C/c1cccc(O)c1)c1nc2ccccc2s1,86.3*,90.6*,-90.8*,-3.1,104.4*,90.0*,94.7*,106.0*,Mdm2 MdmX conf=102.5*
CCN1C/C(=C/c2ccc(OC)c(O)c2)C(=O)/C(=C/c2ccc(OC)c(O)c2)C1,32.0,4.9,-24.4,-1.4,23.4,-31.2,x,x,Mdm2 MdmX conf=53.0*
C=CCSC(=C(C#N)C#N)c1cc2c([nH]1)CCCC2,x,65.8*,-13.9,-3.6,29.1,18.0,8.7,106.2*,
